Source: PubChem
ASM inhibitor = human S-ASM enzyme inhibition; placental ASM, HMU-PC fluorogenic substrate, 60 min; Potency, µM (highest dose often 57.5 µM), for the others: at the top dose activity change, negative = inhibition, hits mostly inhibitors; actives 0.006% (n = 340,000); AID 504937; active means well fitted inhibition curve with a large enough effect; inconclusive means small, poorly fitted or top-dose-only effect; inactive means no such curve, though single readings can be large or run the other way; further: potency means the concentration at half of the fitted maximal effect
Target sequence (P17405 47-631 limits assumed): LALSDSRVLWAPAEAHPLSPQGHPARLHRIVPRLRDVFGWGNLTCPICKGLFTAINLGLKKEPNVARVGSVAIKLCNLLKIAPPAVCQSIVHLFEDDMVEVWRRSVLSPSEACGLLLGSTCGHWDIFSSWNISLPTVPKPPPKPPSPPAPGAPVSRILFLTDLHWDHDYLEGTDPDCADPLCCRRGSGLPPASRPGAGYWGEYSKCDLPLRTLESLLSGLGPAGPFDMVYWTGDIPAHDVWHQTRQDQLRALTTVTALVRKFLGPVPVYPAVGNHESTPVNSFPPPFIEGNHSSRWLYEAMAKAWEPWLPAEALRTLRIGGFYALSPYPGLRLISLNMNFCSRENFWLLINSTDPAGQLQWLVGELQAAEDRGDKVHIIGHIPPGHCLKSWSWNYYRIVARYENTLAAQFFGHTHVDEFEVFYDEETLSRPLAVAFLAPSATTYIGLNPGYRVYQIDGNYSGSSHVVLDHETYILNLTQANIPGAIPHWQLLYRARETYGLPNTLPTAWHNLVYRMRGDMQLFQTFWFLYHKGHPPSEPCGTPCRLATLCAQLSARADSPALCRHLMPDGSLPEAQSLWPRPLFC
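Human placenta-derived ASM preincubated with compound 10 min at room temperature, then reacted with 9 uM (final) fluorogenic HMU-PC substrate for 60 min at 37 C. Stop solution raises pH to 10; fluorescence read at Ex 386/Em 447 nm.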
TSHR antagonist = human thyrotropin receptor antagonism; actives 0.2% (n = 330,000); TSHR-expressing cells, TSH-stimulated cAMP HTRF, 2 h; active compounds read low; P16473; activity change, negative = inhibition, % at 11.5 µM;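 active means activity change below a set negative limit, meaning inhibition stronger than a set level, cut at about -70% in these data; inconclusive means activity change between two set negative limits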; further: on the % scale 0 is the no-effect control and ±100 the full control effect
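Antagonism was scored as loss of TSH-driven cAMP in TSHR cells, stimulated with 4nM TSH (EC80) for 2 hours at 37 deg C and detected by homogeneous HTRF competition immunoassay.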
Six1-Eya2 inh = blocks human Six1 binding to Eya2; Q15475+O00167; AlphaScreen GST-Six1/His-Eya2 binding, biochemical; active compounds read low; activity change, % (no concentration beside the values); actives 0.56% (n = 360,000); further: on the % scale 0 is the no-effect control and ±100 the full control effect
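Homogeneous AlphaScreen proximity assay pairing GST-Six1 with His-tagged Eya2 (added as 5X mix: 250 nM and 500 nM) in 50 mM Tris pH 8.0, 300 mM NaCl, 1 mM TCEP. Glutathione donor and nickel acceptor beads; 1 h, 37 °C, dark.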
BCR signal inh = chronic active BCR signaling inhibition; Potency, µM (doses to about 46.1 µM), for inactives: at the highest dose activity change, negative = inhibition, hits mostly inhibitors; actives 0.05% (n = 340,000); AID 493014; ABC-DLBCL IkBa-CBG/CBR reporter, luminescence ratio, 4 h; active means well fitted inhibition curve with a large enough effect in the signal ratio, with a control signal flat, not every such curve was filed as active; inconclusive means small, poorly fitted or top-dose-only effect, or effect the other way, or a change in a side signal; the % refers to the signal ratio;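 further: potency means the concentration at half of the fitted maximal effect; plate controls were basal doxycycline-induced cells for no effect and cells given 10 µM MG132 for full effect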
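Doxycycline induced both beetle luciferases in TMD8 lymphoma cells; IKK-driven degradation limits the IkappaBalpha-fused green signal, while red luminescence normalises for cell number and nonspecific effects. Compounds tested up to 46 uM, 4 hrs.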
CtBP-E1A blk = inhibitors of CtBP/E1A interaction. AlphaScreen GST-E1A/His-CtBP binding, 1536-well; active compounds read low. activity change, % (concentration not given with the values). actives 0.49% (n = 340,000). AID 651724; further: on the % scale 0 is the no-effect control and ±100 the full control effect
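Protein mix (5X: 125 nM each GST-E1A, His-CtBP) was incubated with pinned compound 2 h at 37 deg C in dark, in 50 mM Tris pH 8.0 buffer with 300 mM NaCl. Glutathione donor and nickel acceptor beads followed; AlphaScreen signal read after 1 h.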
Numbers without * were called inactive; ? = inconclusive; / = not tested or not shown. Sampled rows, rich in hits. Any-hit rate of the full collection: about 0.85%. Unless noted, no stated cut-off is given here; in the data, active means activity change below about -65%; inconclusive means mostly about -30% to -63%; inactive means weaker than that.

SMILES | ASM inhibitor | TSHR antagonist | Six1-Eya2 inh | BCR signal inh | CtBP-E1A blk
Cc1ccc(S(=O)(=O)Nc2ccc(O)c3ccccc23)c(C)c1 | -4.1% | 7.4 | ? | ? | 1.5
Cn1nnnc1SCC(=O)N1c2ccccc2Sc2ccccc21 | 0.8% | -24.4 | -2.1 | -9.0% | 4.3
O=c1[nH]ncc2c3ccccc3n(Cc3cccc(Cl)c3)c12 | 31.6µM* | -0.8 | 1.0 | -4.2% | 0.0
Cc1ccc(NC(=O)CSc2nc3ncc(Br)cc3[nH]2)cc1C | 0.8% | -87.8* | -0.3 | 1.7% | -2.5
CCN(CC)S(=O)(=O)c1cccc(C(=O)N/N=C/c2ccccn2)c1 | -4.6% | -5.8 | -72.6* | 2.4% | -23.5
COc1ccc2[nH]c3c(N4CC(C)OC(C)C4)ncnc3c2c1 (stereo not drawn) | 140.0% | -10.8 | -10.1 | 15.5% | -6.3
O=C(O)c1ccc(/C=N/Nc2nc3ccccc3[nH]2)cc1 | 3.7% | -7.0 | 3.4 | ? | -4.5
O=C(CN1C(=O)CCC1=O)Nc1nc(-c2ccc3ccccc3c2)cs1 | -23.5% | 7.9 | -5.7 | -0.4% | 1.9
CN(C)c1ccc(N=Nc2ccc3ncccc3c2)cc1 | -12.7% | / | ? | / | -29.0
CCOC(=O)c1ccc(N2CCN(c3cc(Cl)ccc3C)CC2)c(NC(=O)Nc2cccc(OC)c2)c1 | / | / | / | -5.7% | /
Nc1nc(N)c2sc3nc4c(cc3c2n1)CCC4 | 130.0% | -6.9 | -76.3* | 10.6% | -84.0*
COc1cccc(C(c2sc3nc(-c4ccco4)nn3c2O)N2CCN(C)CC2)c1 (stereo not drawn) | / | / | / | 0.3% | /
O=C(NCc1ccc2c(c1)OCO2)c1ccc2c(c1)N(Cc1cccc(Cl)c1)C(=O)c1ccccc1S2=O (stereo not drawn) | / | / | / | 11.7% | /
COc1cccc(-c2nc(CS(=O)(=O)CC(=O)NC3CCCCCC3)c(C)o2)c1 | -0.5% | -97.0* | 2.2 | 1.2% | -1.1
Cc1cccc(C(=O)N/N=C/c2ccccn2)c1 | 8.1% | 2.2 | -28.6 | ? | 6.4
O=C(O)COc1ccccc1/C=N/NC(=O)c1cccc(S(=O)(=O)Nc2cccc(Cl)c2)c1 | -0.4% | -4.5 | ? | 3.7% | -71.1*
O=S(=O)(Nc1nccs1)c1ccc(NCc2cc(Br)cc(Br)c2O)cc1 | -9.2% | 17.6 | -90.4* | ? | /
COCc1cc(CN2CCCC2)c(O)c2ncccc12 | -1.3% | 26.8 | -91.3* | ? | -93.9*
CCN(c1cccc(C)c1)S(=O)(=O)c1cn(CC(=O)OC)c2ccc([N+](=O)[O-])cc12 | -1.9% | -130.4* | -3.2 | ? | /
CCOC(=O)c1c2c(n(C)c1C)C(=O)C(=O)c1ccc(Br)cc1-2 | -4.5% | / | 4.5 | / | 11.5
COc1ccc(N(C(=O)/C=C\C(=O)Nc2ccc(C)cc2)C(C(=O)NCc2ccco2)c2ccc(C)cc2)cc1 (stereo not drawn) | / | / | / | -9.4% | /
Oc1ccc(CNc2ccc(C(F)(F)F)cc2Cl)c2cccnc12 | / | 7.3 | / | ? | /
COc1ccc(C(NC(C)=O)c2cc(Cl)c3cccnc3c2O)cc1OC (stereo not drawn) | -2.9% | 7.8 | ? | 4.2% | ?
CC(=O)NC(c1cccs1)c1cc(F)c2cccnc2c1O (stereo not drawn) | 3.6% | -0.4 | / | ? | /
CN1CC(c2ccccn2)C2(SC(=S)N(Cc3ccccc3)C2=O)C12C(=O)Nc1ccccc12 (stereo not drawn) | -5.8% | -4.3 | -75.9* | 2.3% | -76.1*
SMILES | ASM inhibitor | TSHR antagonist | Six1-Eya2 inh | BCR signal inh | CtBP-E1A blk
C=CCn1c(CNc2ccccc2)nnc1SCC(=O)N/N=C/c1ccccc1O | 0.4% | 4.3 | -72.4* | ? | ?
CCc1sc(C(=O)Nc2nc(-c3ccccn3)cs2)cc1C | -2.5% | -7.9 | -67.5* | -1.6% | -89.7*
COc1cccc(/C=N/NC(=O)c2cnccn2)c1O | 2.5% | -12.5 | -91.9* | ? | -65.2*
CCN(Cc1ccccc1)c1ccc(N=Nc2nn(C)c(C)c2[N+](=O)[O-])cc1 | -27.2% | -16.0 | -70.4* | ? | -67.6*
COc1cccc(NC(=O)CSc2nc(C)cs2)c1 | 0.0% | -0.3 | -0.3 | ? | 1.0
COc1ccc(CN2CSC(=S)N(Cc3ccc(OC)cc3)C2)cc1 | -3.2% | -5.3 | 3.9 | 15.8µM* | /
COc1cc(/C=N/Nc2nc3ccccc3s2)cc([N+](=O)[O-])c1O | -6.6% | -18.2 | -81.8* | ? | /
COc1ccc(O)c(/C=N/Nc2nc3ccccc3[nH]2)c1 | -0.2% | -18.5 | -0.4 | ? | 5.0
CCOc1cc(/C=C/c2ccc3cccc([N+](=O)[O-])c3n2)cc(Cl)c1O | -21.6% | -72.4* | ? | ? | -0.4
Oc1cccc(C=NNc2ccccn2)c1 | 4.2% | / | -7.7 | / | 2.5
CC(=O)c1ccc(N2C(=O)Nc3ccccc3S2(=O)=O)cc1 | / | / | / | -4.6% | /
CC(=O)N1CCOc2cc(S(=O)(=O)Nc3c(C)cccc3C(C)C)c(Cl)cc21 | / | -8.0 | / | -11.0% | /
C=CCc1cccc(/C=N/NC(=O)C[n+]2ccccc2)c1O | 0.0% | 0.0 | -89.3* | -0.2% | -91.1*
CCN(CC)S(=O)(=O)c1ccc(N/N=C/c2ccc(O)cc2O)nc1 | -7.5% | -1.2 | -93.5* | 2.1% | -94.5*
Oc1ccc(/C=N/Nc2ncc(Br)cn2)c(O)c1 | -4.7% | 10.6 | -88.0* | ? | -91.9*
Cc1ccccc1NC(=O)CSc1nn2c(=O)c(C)nnc2s1 | 1.8% | -3.5 | -83.8* | 8.3% | -92.1*
O=C(c1ccc(N2CCCC2)c([N+](=O)[O-])c1)N1CCN(c2ccccn2)CC1 | -6.1% | -17.0 | -8.7 | -0.7% | -3.8
CCCS(=O)(=O)N1CCCC(C(=O)NCCOC)C1 (stereo not drawn) | / | / | / | -1.0% | /
CN(C)c1ccc2c(c1)C(=NO)c1ccccc1-2 | -9.3% | / | -65.8* | / | 0.5
COc1ccc(NC(=O)Cn2c(=O)cc(C)c3c(C)nn(C)c32)cc1 | / | / | / | -0.8% | /
Cc1ccccc1C(=O)Nc1ccc2c(C#N)c3nc4ccccc4nc3n2c1 | 0.6% | -15.1 | ? | 16.5% | -70.6*
O=C(NC1CCCC1)c1ccc2c(c1)N(Cc1ccccc1F)C(=O)c1ccccc1S2 | / | / | / | -0.7% | /
CC(=O)Nc1cc(OC(C)=O)c2nonc2c1OC(C)=O | -0.7% | -74.4* | -1.9 | ? | ?
CCN(CC)c1ccc(N=Nc2nn(C)c(C)c2[N+](=O)[O-])cc1 | -21.0% | -17.1 | -66.9* | ? | ?
Cc1cccc(CCNC(=O)C2CCC(CNS(=O)(=O)c3c(C)cc(C)cc3C)CC2)c1 (stereo not drawn) | / | / | / | 1.7% | /
SMILES | ASM inhibitor | TSHR antagonist | Six1-Eya2 inh | BCR signal inh | CtBP-E1A blk
CC(C)COCc1ccc(O)c2ncccc12 | 3.2% | -11.6 | -79.4* | ? | -90.9*
CN(C)c1ccc(N=Nc2cccc(F)c2)cc1 | -25.7% | -11.2 | -78.2* | ? | -67.1*
COc1cc([N+](=O)[O-])cc(/C=N/NC(=O)CC#N)c1O | / | -5.3 | / | -11.7% | /
CC(=NNC(=S)N1CCN(C2CCCCCC2)CC1)c1ccccn1 | 0.0% | / | -92.4* | / | -0.3
Oc1ccc(/C=N/Nc2nccnc2Cl)c(O)c1 | -2.0% | 13.9 | -92.2* | ? | -95.9*
CCCCN(C)C(=O)c1ccc2c(c1)NC(=O)C(CC(C)C)N2 (stereo not drawn) | / | / | / | 19.9% | /
